Reference: PubChem BioAssay AID651821 (The Scripps Research Institute Molecular Screening Center, 2012)
The whole screen tested about 370,000 compounds, of which about 4,700 (1.3%) were called active. The sample as a whole holds a higher share of actives than the screen did. A number with no mark means an inactive call.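 How the source made its calls: active means inhibition above the plate cutoff, the mean of all test compounds on that plate plus 3 SD (cut at about 35% in these data); inactive means the rest.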

Experiment: small molecules binding CAG repeat RNA – biochemical, fluorescence, primary screen (AID 651821);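 further: 0% = DMSO alone and 100% = 100 µM mitoxantrone as full dye displacement; higher means more dye released from RNA so lower well fluorescence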
Settings: r(CAG) RNA repeat, TO-PRO-1 dye displacement fluorescence; at 3 µM; stronger effect = higher value
For COc1ccc(-n2c(SCC(=O)NC3CCCC3)nnc2-c2ccncc2)cc1, the inhibition was 3.34%.
With O=C(NNC(=S)NC(=O)c1cn(-c2ccccc2)nc1-c1ccccc1)c1ccncc1 the inhibition was 42.5% (active).
For COc1ccccc1C(=O)NC1CCCCN(C(C)C)C1=O (centres undefined), the inhibition was -0.3%.
For CCC(C)n1[nH]c(=O)cc1N (centres undefined), the inhibition was -0.11%.
Molecule CCOC(=O)[C@@]12CN(C(=O)OC(C)(C)C)CC=C1N(Cc1ccc(OC)cc1)C(=O)[C@H]2CC(=O)NCc1ccc(OC)c(OC)c1 has an inhibition of 1.18%.
Cc1ccc(S(=O)(=O)N[C@H](CO)C(C)C)cc1 showed an inhibition of 2.22%.
Cc1cccc(OCC(=O)NC2CC(C)(C)NC(C)(C)C2)c1 gave an inhibition of 0.76%.
In the case of C=CC[C@]12C[C@@]3(O[C@H](c4ccc(C(F)(F)F)cc4)N=C3C[C@H](c3ccc(OC)cc3)[C@H]1C)N(C1CCN(Cc3ccccc3)CC1)C2=O, the inhibition was 5.05%.
For COc1ccccc1/C=C/C=N/n1c(-c2ccc(Cl)cc2Cl)n[nH]c1=S, the inhibition was 36.1% (active).
For O=S1(=O)c2c(cccc2N2CCSCC2)Oc2ccccc2CN1Cc1cn(Cc2ccc(F)cc2)nn1, the inhibition was 8.25%.
CCOC(=O)[C@]12CCCC=C1N(Cc1ccc(OC)cc1)C(=O)[C@@H]2CC(=O)N1CCOCC1 gave an inhibition of -1.51%.
Cc1ccc(Cc2nnc(SCC(=O)Nc3ccccc3C)[nH]c2=O)cc1 gave an inhibition of 15.2%.
In the case of CCn1c(SCC(C)=O)nc2sc3c(c2c1=O)CCCC3, the inhibition was 4.43%.
Work on CC(C)CNc1cccc2c1S(=O)(=O)N[C@H](CC(C)C)CO2 yielded an inhibition of -1.29%.
CCCCCCN1CCS(=O)(=O)N(Cc2ccc(C(F)(F)F)cc2)C(C(=O)OC)C1 (centres undefined) showed an inhibition of 0.66%.
Molecule COC(=O)[C@]12C[C@H](CC(=O)NCCCN3CCCC3=O)C(=O)N(CCc3ccc(OC)c(OC)c3)C1=C[C@H](COCc1ccccc1)O[C@@H]2C has an inhibition of 3.23%.
With Cc1ccc(Cn2cc(COC(=O)N(C)Cc3ccccc3)nn2)cc1 the inhibition was 0.63%.
In the case of O=C(COC(=O)c1cc([N+](=O)[O-])ccc1NCc1ccccc1)NC1CCCCC1, the inhibition was -1.88%.
C=CCN1[C@H](CC(C)C)COc2cccc(N3CCCC3)c2S1(=O)=O gave an inhibition of 8.14%.
O=C(NCc1ccccc1)[C@@H]1CCCN1C(=O)[C@H]1CCCN1C(=O)c1cccc(Cl)c1 showed an inhibition of -1.13%.
COc1ccc(N(CC(=O)Nc2ccc(C)cc2C)S(=O)(=O)c2ccccc2[N+](=O)[O-])c(OC)c1 showed an inhibition of 7.1%.
Work on COC(=O)[C@H](CC(C)C)NS(=O)(=O)c1c(F)cccc1F yielded an inhibition of 0.25%.
For C#CCN([C@@H](C)C(=O)OCC)S(=O)(=O)c1ccc(Br)cc1F, the inhibition was 2.12%.
Molecule O=C(CN1CCN(c2ncc(C(F)(F)F)cc2Cl)CC1)Nc1ccc2c(c1)OCO2 has an inhibition of -4.82%.
For COC(=O)[C@]12C[C@H](CC(=O)NCc3ccccc3)C(=O)N(Cc3ccccc3)C1=C[C@H](COCc1ccccc1)O[C@@H]2C, the inhibition was 8.61%.
Molecule CC1CCCN(c2cccc3c2S(=O)(=O)N(Cc2ccc(F)cc2)[C@@H](C)[C@H](c2ccccc2)O3)C1 (some centres undefined) has an inhibition of 1.44%.
Molecule C=C(C)C#CC(Cc1ccccc1)NCC1CC1 (centres undefined) has an inhibition of 0.83%.
For COC(=O)c1ccc(COc2ccc(/C=C/C(=O)c3ccc(OC)c(CSCC(=O)O)c3)cc2OC)cc1, the inhibition was 43.7% (active).
CC(C)(C)OC(=O)NCCc1ccccc1/C=C/S(=O)(=O)NCc1ccc(F)cc1 gave an inhibition of 3.67%.
With O=C(Nc1ccc(S(=O)(=O)Nc2nccs2)cc1)c1cccc(S(=O)(=O)N2CCOCC2)c1 the inhibition was 34.7% (active).
Work on O=C(COc1ccccc1)Nc1nonc1NC(=O)COc1ccccc1 yielded an inhibition of 8.22%.
With O=c1c(-c2ccc3c(c2)OCCO3)c(C(F)(F)F)oc2cc(O)cc(O)c12 the inhibition was 22.9%.
In the case of O=S1(=O)c2c(cccc2N2CC[C@H](O)C2)O[C@@H]2CCN1C2, the inhibition was 2.13%.
CCN1C(=O)N[C@@H]2C[C@H](C(=O)N3CCCC3)[C@H](C)[C@H](c3ccccc3)C[C@@H]21 showed an inhibition of 1.47%.
Work on C[C@H]1[C@H](c2ccccc2)Oc2cc(Br)ccc2S(=O)(=O)N1Cc1cccc(F)c1 yielded an inhibition of 3.74%.
With CCCOc1ccc(Cn2c(O)cc(=O)[nH]c2=O)cc1 the inhibition was 37.6% (active).
For O=C1CCC2(CCC(c3ccc(Cl)cc3)CC2)N1CCO (centres undefined), the inhibition was 0.01%.
COC(=O)c1ccc(CN2C(=O)[C@]3(OCCC=C[C@H]3C)c3c(Br)cccc32)cc1 gave an inhibition of 0.13%.
Molecule CCN(CC(=O)Nc1cc(Cl)ccc1C)C(=O)Cn1c(=O)cnc2ccccc21 has an inhibition of -5.99%.
For COC(=O)c1c(C)oc2ccc(N(C(=O)Oc3ccccc3)S(=O)(=O)c3ccccc3)cc12, the inhibition was 5.17%.
COC(=O)c1ccccc1-n1cc(COC(=O)NCCc2ccccc2)nn1 gave an inhibition of 1.18%.
In the case of C=CC1=C(C(=O)O)N2C(=O)[C@@H](NC(=O)/C(=N/OCC(=O)O)c3csc(N)n3)[C@H]2SC1, the inhibition was 50.2% (active).
With COCc1c(C(=O)N/N=C(\C)c2ccncc2)nnn1-c1nonc1N the inhibition was -1.16%.
Work on CC(=O)c1c(C)[nH]c(C(=O)OCC(=O)Nc2sc3c(c2C#N)CCCC3)c1C yielded an inhibition of 19.6%.
COc1ccc(CCNC(=O)CN2CCC(n3nnc4cc(F)ccc43)CC2)cc1OC showed an inhibition of -9.88%.
O=C(C1CCCN1S(=O)(=O)c1ccccc1)N1CCc2ccccc2C1 (centres undefined) gave an inhibition of 0.6%.
In the case of O=c1cc(CN2CCN(S(=O)(=O)/C=C/c3ccccc3)CC2)c2ccc(O)cc2o1, the inhibition was 40% (active).
Work on Cc1ccnc(NS(=O)(=O)c2ccc(NC(=O)c3ccc(S(=O)(=O)N4CCOCC4)cc3)cc2)n1 yielded an inhibition of 12.3%.
In the case of COc1ccc(-c2cc(=O)oc3cc(OCC(=O)N[C@@H](Cc4c[nH]c5ccccc45)C(=O)O)ccc23)cc1, the inhibition was 55.5% (active).
With CCOc1ccc(-c2n[nH]c(=S)n2/N=C/c2cc3c(cc2[N+](=O)[O-])OCO3)cc1 the inhibition was 4.13%.
In the case of O=C(N[C@@H](Cc1c[nH]c2ccccc12)C(=O)O)OCC1c2ccccc2-c2ccccc21, the inhibition was 59.4% (active).
In the case of COc1ccc(CSc2nnc(SCC(=O)Nc3ccccc3C(F)(F)F)s2)cc1, the inhibition was 0.71%.
In the case of NC(=O)Cc1ccc2sc(-c3ccccc3)nc2c1, the inhibition was 1.7%.
Nn1c(SCC(=O)N2c3ccccc3Sc3ccccc32)nnc1-c1n[nH]c2c1CCC2 gave an inhibition of 12.9%.
